Hits are enriched below; roughly 27% of the tested compounds scored in any of these assays.
Cav32 inh – inhibitors of human Cav3.2 T-type calcium channel | hit rate 4% among 100,000 | Cav3.2-expressing cells, Fluo-4 calcium fluorescence FDSS; hits give low values | AID 449739 | B-score at 10 µM;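 active means single-dose well whose peak fluorescence ratio is a statistical outlier from its plate by either plate-standardised score or position-corrected B-score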
Target sequence (O95180 whole entry, looked up): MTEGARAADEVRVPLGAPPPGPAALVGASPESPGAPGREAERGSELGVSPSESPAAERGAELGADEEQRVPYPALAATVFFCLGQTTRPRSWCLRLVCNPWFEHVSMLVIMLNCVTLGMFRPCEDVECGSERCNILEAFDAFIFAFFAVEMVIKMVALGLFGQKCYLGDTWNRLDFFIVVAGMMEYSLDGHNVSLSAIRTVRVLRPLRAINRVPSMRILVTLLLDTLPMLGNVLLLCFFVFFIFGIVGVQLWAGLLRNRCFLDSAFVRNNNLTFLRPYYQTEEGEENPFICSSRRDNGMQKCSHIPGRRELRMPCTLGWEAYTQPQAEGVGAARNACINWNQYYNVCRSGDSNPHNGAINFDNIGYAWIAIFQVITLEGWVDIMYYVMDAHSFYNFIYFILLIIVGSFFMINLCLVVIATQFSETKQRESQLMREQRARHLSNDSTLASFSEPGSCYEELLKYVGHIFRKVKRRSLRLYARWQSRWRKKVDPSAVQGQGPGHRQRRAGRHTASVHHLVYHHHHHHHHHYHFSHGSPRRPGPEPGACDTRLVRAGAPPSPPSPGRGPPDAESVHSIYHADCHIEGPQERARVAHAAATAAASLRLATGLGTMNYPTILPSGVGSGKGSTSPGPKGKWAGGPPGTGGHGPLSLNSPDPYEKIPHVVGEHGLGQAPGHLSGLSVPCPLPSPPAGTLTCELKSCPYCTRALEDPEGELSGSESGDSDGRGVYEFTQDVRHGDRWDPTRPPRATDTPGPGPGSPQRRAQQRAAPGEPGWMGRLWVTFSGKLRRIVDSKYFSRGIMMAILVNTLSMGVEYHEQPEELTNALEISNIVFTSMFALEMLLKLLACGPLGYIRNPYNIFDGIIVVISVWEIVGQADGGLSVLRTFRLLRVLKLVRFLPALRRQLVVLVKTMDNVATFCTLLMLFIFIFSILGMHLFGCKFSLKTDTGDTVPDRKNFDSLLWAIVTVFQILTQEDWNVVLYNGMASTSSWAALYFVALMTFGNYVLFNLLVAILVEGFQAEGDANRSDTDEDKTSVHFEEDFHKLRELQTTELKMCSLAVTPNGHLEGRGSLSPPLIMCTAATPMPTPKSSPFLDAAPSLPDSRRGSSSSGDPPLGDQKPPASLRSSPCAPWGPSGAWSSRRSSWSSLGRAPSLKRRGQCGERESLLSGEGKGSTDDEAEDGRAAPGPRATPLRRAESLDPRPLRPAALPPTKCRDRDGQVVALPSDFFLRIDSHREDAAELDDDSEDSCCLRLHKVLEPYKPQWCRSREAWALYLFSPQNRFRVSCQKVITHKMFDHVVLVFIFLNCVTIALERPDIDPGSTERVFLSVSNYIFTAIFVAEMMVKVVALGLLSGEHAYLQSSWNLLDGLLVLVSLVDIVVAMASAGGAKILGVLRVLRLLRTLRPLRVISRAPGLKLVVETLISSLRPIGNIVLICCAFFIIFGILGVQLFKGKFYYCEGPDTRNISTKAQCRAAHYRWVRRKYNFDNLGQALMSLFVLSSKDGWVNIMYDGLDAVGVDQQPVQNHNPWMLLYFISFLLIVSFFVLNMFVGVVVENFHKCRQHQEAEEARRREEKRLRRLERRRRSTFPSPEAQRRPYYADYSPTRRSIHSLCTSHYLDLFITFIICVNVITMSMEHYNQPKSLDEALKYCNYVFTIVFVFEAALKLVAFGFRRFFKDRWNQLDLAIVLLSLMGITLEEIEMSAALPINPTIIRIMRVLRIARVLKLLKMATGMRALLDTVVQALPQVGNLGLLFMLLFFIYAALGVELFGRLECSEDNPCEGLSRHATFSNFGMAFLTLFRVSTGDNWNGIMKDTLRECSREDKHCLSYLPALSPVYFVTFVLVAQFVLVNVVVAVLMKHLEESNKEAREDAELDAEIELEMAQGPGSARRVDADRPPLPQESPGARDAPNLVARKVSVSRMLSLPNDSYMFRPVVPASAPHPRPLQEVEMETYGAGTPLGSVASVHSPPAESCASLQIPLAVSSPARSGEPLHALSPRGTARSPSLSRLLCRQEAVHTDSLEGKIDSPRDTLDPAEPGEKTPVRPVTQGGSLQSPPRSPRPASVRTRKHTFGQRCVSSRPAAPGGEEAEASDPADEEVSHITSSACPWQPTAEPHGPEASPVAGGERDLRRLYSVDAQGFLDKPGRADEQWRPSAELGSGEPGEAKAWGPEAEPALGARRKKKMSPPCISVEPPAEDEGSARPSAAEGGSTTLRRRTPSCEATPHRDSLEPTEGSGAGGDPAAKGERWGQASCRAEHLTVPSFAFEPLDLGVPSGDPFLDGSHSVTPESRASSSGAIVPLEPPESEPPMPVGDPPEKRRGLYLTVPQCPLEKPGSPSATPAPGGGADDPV
CYP2C19 inh – blocks human cytochrome P450 2C19; inhibition, % at 5 µM; P33261; hit rate 21% among 96,000; CYP2C19 Supersomes, luciferin-H EGE luminescence, 30 min;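 active means CYP2C19 inhibition above a set limit at 5 µM in the primary screen, cut at about 50% in these data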;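 further: plate controls were negative control wells for no effect and 2.5 mM tranylcypromine positive control for full effect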
CYP2C9 inh – blocks human cytochrome P450 2C9. AID 777. inhibition, % at 5 µM. CYP2C9 Supersomes, luciferin-H conversion, luminescence. hit rate 20% among 96,000. P11712;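 active means blocking of liver enzyme CYP2C9 beyond about 50% at 5 µM, limit read from the data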
CYP2C19 activ – increases human CYP2C19 enzyme activity | activation factor at 5 µM | 96,000 tested, under 10 active | P33261 | AID 1025 | recombinant CYP2C19, luciferin-H EGE luminescence; hits give high values; 0 = fully inhibited enzyme, 1 = untreated enzyme;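 active means activation factor of at least 2 at 5 µM in the primary screen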;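 further: 0 = wells with 2.5 mM tranylcypromine and 1 = vehicle-only wells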
CYP2C9 activ – CYP2C9 (human) activation; P11712; recombinant CYP2C9, luciferin-H conversion, luminescence; hits give high values; factor 1 = untreated enzyme, 0 = blocked; activation factor at 5 µM; hit rate 1.4% among 96,000; AID 1024;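 active means activation factor of 2 or more for CYP2C9 at a 5 µM dose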;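 further: 0 = sulfaphenazole-blocked wells and 1 = vehicle-only wells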
Numbers without * were called inactive; x = no result given.

SMILES	Cav32 inh	CYP2C19 inh	CYP2C9 inh	CYP2C19 activ	CYP2C9 activ
CCN(CC)C(=O)C(=O)N/N=C/c1cccc(Br)c1	-0.849	2.4	5.8	1	0.9
Oc1ccc(Br)cc1/C=N/n1cnc2ccccc21	0.753	6.1	70.9*	0.9	0.3
COc1ccc(NC(=O)C2CCCO2)cc1OC (stereo not given)	0.125	-7.3	7.7	1.1	0.9
O=C1NCCCC1C(=O)N1CCN(C(c2ccccc2)c2ccccc2)CC1 (stereo not given)	0.265	-4.9	2.2	1	1
CCOC(=O)C1CCN(C(=O)CCNC(=O)c2cc(OC)c(OC)c(OC)c2)CC1	0.138	-13.3	1.3	1.1	1
Clc1ccc(CNC2CCCC2)c(Cl)c1	-0.0214	76.6*	-11.4	0.2	1.1
N#Cc1c(N2CCN(C(=O)c3ccccc3)CC2)nc(-c2ccccc2)c2c1CCCC2	-4.85*	62.0*	71.9*	0.4	0.3
Cc1ccccc1OC(=O)n1c(=S)oc2cc(Cl)ccc21	-0.794	6.8	48.1	0.9	0.5
CCCOC(=O)CCn1c(=S)oc2ccccc21	-0.0465	89.7*	43.4	0.1	0.6
O=C(c1ccc(Cl)cc1)c1cn[nH]c1-c1ccccc1O	-1.07	95.2*	86.5*	0	0.1
O=C(CSc1nnnn1-c1ccc(F)cc1)Nc1ccc(N2CCOCC2)c(Cl)c1	-1.96	-4.3	-8.9	1	1.1
CCOC(=O)N1CCN(C(=O)CS(=O)(=O)c2cn(Cc3ccccc3Cl)c3ccccc23)CC1	0.134	14.4	30.4	0.9	0.7
COc1ccc(Cc2nnc(SCc3c(C)noc3C)n2C2CCCCC2)cc1OC	-0.0481	16.9	-4.3	0.8	1
Cc1nc(N2CCN(c3ccccc3)CC2)c2c3c(sc2n1)CCC3	x	94.9*	94.2*	0.1	0.1
C=CCSc1nc(N)c(C#N)c(-c2ccc(C)cc2)c1C#N	0.469	43.3	63.4*	0.6	0.4
O=C(Nc1ccc(N2C(=O)C3C4C=CC(C4)C3C2=O)cc1)Nc1cccnc1 (stereo not given)	0.904	5.4	60.3*	0.9	0.4
CC(=O)Oc1cccc(/C=c2\sc3nc(-c4ccco4)nn3c2=O)c1	x	12.6	22.3	0.9	0.8
COc1ccc(SCc2noc(C(=O)NC(C)C)c2C(=O)O)cc1	0.0113	14.2	48.9	0.9	0.5
COC(=O)c1ccc(NC(=O)C2CC2)o1	-0.67	-9.0	-2.7	1.1	1
COc1ccc(S(=O)(=O)Nc2nc3ccccc3s2)cc1	-1.47	8.5	50.3*	0.9	0.5
CCc1nnc(NC(=O)CN2CCN(c3nc(-c4ccccc4)cs3)CC2)s1	-4.11	48.9	64.1*	0.5	0.4
CSC(=NS(=O)(=O)c1ccc(C)cc1)SC	1.39	21.3	-105.9	0.8	2.1*
COc1ccc(-c2cc(CN3C(=O)c4ccccc4C3=O)on2)cc1	1.45	x	x	x	x
CCOC(=O)C1CCN(C(=O)c2ccc(SC)cc2OC)CC1	0.105	98.8*	-37.9	0	1.4
CCOc1ccc(NC(=O)CN(C)S(=O)(=O)c2cccs2)cc1	0.508	20.5	-31.9	0.8	1.3
SMILES	Cav32 inh	CYP2C19 inh	CYP2C9 inh	CYP2C19 activ	CYP2C9 activ
CC(=O)Nc1ccc(S(=O)(=O)N2CCN(CC(=O)NC3CCCC3)CC2)cc1	0.168	-21.1	-8.8	1.2	1.1
COC(=O)[C@@H](NC(=O)O[C@H]1C(=O)c2ccc(OC)cc2O[C@@H]1c1ccc2c(c1)OCO2)C(C)C	-1.53	x	x	x	x
CCc1cc2cc(C)ccc2nc1SCC(=O)N1CCN(C(=O)c2ccco2)CC1	x	41.2	70.3*	0.6	0.3
CCCc1nnc(SCc2ccc(OC)cc2)n1N	0.155	51.2*	13.7	0.5	0.9
COc1ccc(S(=O)(=O)N(C)CC(=O)Nc2ccccc2OC)cc1	0.525	73.1*	-15.2	0.3	1.2
Cc1c(C2(O)C(=O)Nc3ccc(F)cc32)c(=O)n(-c2ccccc2)n1C (stereo not given)	-0.244	-21.7	26.4	1.2	0.7
Cc1onc(-c2ccccc2Cl)c1C(=O)OCC(=O)N1CCCc2ccccc21	-7.4*	93.5*	95.8*	0.1	0
COc1cc2c(cc1NC(=O)Nc1cccc(C)c1)oc1ccccc12	0.271	-2.9	-3.2	1	1
O=C(Nc1ccccc1N1CCOCC1)c1cnccn1	0.442	-0.1	-2.1	1	1
CC(=O)Nc1ccc(SCC(=O)N(CCC#N)c2cc(C)cc(C)c2)cc1	0.82	81.7*	70.1*	0.2	0.3
COCC(=O)OCC(=O)Nc1cc(C(C)(C)C)nn1-c1ccccc1	0.00538	-14.6	9.0	1.1	0.9
CCS(=O)(=O)c1nc(NC(C)=O)n[nH]1	x	-8.2	-9.4	1.1	1.1
NC(=O)c1cc(S(=O)(=O)NC2CCCCC2)co1	-0.0682	21.0	6.7	0.8	0.9
CC1CCN(S(=O)(=O)c2cccc(C(=O)O)c2)CC1	-3.46	-9.5	-3.8	1.1	1
CCOc1cccc2cc(C(=O)NCc3cccnc3)c(=O)oc12	-0.465	-9.6	-7.4	1.1	1.1
Cc1c(NC(=O)c2n[nH]c(=O)c3ccccc23)c(=O)n(-c2ccccc2)n1C	-0.178	-19.9	-27.3	1.2	1.3
COCCNS(=O)(=O)c1ccc(F)c(OC)c1	0.441	10.4	-10.3	0.9	1.1
O/N=C(\COc1ccccc1O)c1ccccc1	-1.25	92.8*	36.6	0.1	0.6
CCC1(C(=O)c2ccccc2)C2c3cc(Br)ccc3OC(=O)C21C(=O)N1CCOCC1 (stereo not given)	-4.25*	28.7	1.1	0.7	1
Cc1ccccc1C(C(=O)NC1CCCC1)N(C(=O)Cc1cccs1)c1ccc2c(c1)OCCO2 (stereo not given)	-1.82	5.8	2.5	0.9	1
Oc1c(Br)cc(Br)cc1/C=N/c1nc2c(s1)CCCC2	-5.34*	x	x	x	x
CSc1nc2cc(Cl)ccc2s1	0.26	0.2	6.6	1	0.9
CCCSC1=C(C#N)C(c2cccs2)C(C(=O)Nc2ccccc2)=C(C)N1 (stereo not given)	-2.69*	x	x	x	x
Cc1cc(N2C(=O)C(=O)/C(=C(/O)c3ccc(F)cc3)C2c2ccc(Cl)cc2)no1 (stereo not given)	-6.16*	3.3	56.7*	1	0.4
CC1Cc2ccccc2N1C(=O)CSc1nnc2c(n1)[nH]c1ccc(F)cc12 (stereo not given)	-5.94*	x	x	x	x
SMILES	Cav32 inh	CYP2C19 inh	CYP2C9 inh	CYP2C19 activ	CYP2C9 activ
CCNc1nc(NCC)nc(N2CC(=O)N(CC(=O)OCC)C2=N)n1	-0.623	x	x	x	x
O=C(c1cnc2n(c1=O)CCS2)N1CCN(C(c2ccccc2)c2ccc(Cl)cc2)CC1 (stereo not given)	-1.19	62.3*	44.3	0.4	0.6
COc1ccc(C(=O)COC(=O)C(CCCCN2C(=O)C3C4C=CC(C4)C3C2=O)N2C(=O)C3C4C=CC(C4)C3C2=O)cc1 (stereo not given)	-3.68*	x	x	x	x
Cc1ccc(S(=O)(=O)N2CCOCC2)cc1C(=O)OCC(=O)Nc1ccc2c(c1)OCO2	-0.358	41.1	52.6*	0.6	0.5
CC(C)Cn1nc(NC(=O)C(C)(C)C)c2cc3ccccc3nc21	-1.19	35.9	51.7*	0.6	0.5
COc1cc(NC(=S)Nc2ccc(S(=O)(=O)N3CCOCC3)cc2)cc(OC)c1OC	1.89	0.7	16.1	1	0.8
O=C(NCc1ccc2c(c1)OCO2)C1CCCN1C(=O)Nc1cccc(F)c1 (stereo not given)	-1.09	x	x	x	x

Screens (PubChem)
